Compound activity: PubChem, National Center for Advancing Translational Sciences (NCATS)
Shown are actives, neighbours in structure and some others; about 12% of the full set was active somewhere.
HP1b binding inh = blocks HP1-beta chromodomain binding to methylated histone tails; AlphaScreen HP1-beta / biotin-H3K9me3 peptide binding; Potency, µM (series often up to 114 µM), most hits filed as inhibitors; P83916; 390,000 compounds, 0.56% hits; note: nearly all actives have a fitted effect of over 70% in size
Target sequence (P83916 whole entry, looked up): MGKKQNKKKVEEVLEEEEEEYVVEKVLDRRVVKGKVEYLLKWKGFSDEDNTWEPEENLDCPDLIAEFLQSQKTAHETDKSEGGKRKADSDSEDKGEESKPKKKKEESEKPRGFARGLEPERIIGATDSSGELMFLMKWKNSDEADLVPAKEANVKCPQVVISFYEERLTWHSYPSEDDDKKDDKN
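AlphaScreen: HP1-beta (50 nM) preformed 30 min with biotin-H3(1-18)K9me3 peptide (50 nM) in PBS pH 7.4, 0.01% Tween-20. Compound added for 30 min at RT, then streptavidin donor/nickel chelate acceptor beads (10 ug/mL) for 30 min.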
BAZ2B inh = blocks human BAZ2B. Q9UIF8. AlphaScreen BAZ2B-H3K14Ac peptide displacement. Potency, µM (doses to about 114 µM), actives largely listed as inhibitors. 360,000 compounds, 4.4% hits; note: nearly all actives have a fitted effect of over 60% in size
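BAZ2B (50 nM) with biotin-H3(5-23)K14Ac peptide (50 nM) in PBS pH 7.4, 0.01% Tween-20, preformed 30 min, then compound 30 min at room temperature; top concentration 110uM. AlphaScreen streptavidin donor/nickel chelate acceptor beads (10 ug/mL final), 20 min dark, signal read.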
JMJD2A Tudor = inhibitors of human JMJD2A Tudor domain; O75164; AlphaScreen JMJD2A-Tudor / H3K4me3 peptide binding; Potency, µM (series often up to 114 µM), hits mostly inhibitors; 390,000 compounds, 4.4% hits; note: nearly all actives have a fitted effect of over 50% in size
G9a block = G9a (human) methyltransferase inhibition; 350,000 compounds, 8.8% hits; AID 504332; G9a H3K9 monomethylation, AlphaScreen, 2 h; Potency, µM (series often up to 102 µM), hits mostly inhibitors; Q96KQ7; note: nearly all actives have a fitted effect of over 75% in size
Target sequence (Q96KQ7 913-1193 limits assumed): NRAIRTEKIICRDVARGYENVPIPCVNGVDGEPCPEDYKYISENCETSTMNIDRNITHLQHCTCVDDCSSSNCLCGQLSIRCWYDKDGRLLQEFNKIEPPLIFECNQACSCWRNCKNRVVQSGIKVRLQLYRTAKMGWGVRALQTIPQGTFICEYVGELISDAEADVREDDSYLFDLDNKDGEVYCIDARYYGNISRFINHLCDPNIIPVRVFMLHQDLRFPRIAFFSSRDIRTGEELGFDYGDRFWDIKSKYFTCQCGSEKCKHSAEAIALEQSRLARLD
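Using a bead-based AlphaScreen, monomethylated H3K9 product from 2 h room-temperature reactions (G9a 20 nM, peptide 500 nM, SAM 20 uM) was detected with 0.5 ug/mL rabbit anti-H3K9me1 antibody.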
L3MBTL1 block = inhibitors of human L3MBTL1; Q9Y468; AlphaScreen L3MBTL1–H3K9me1 peptide binding; Potency, µM (series often up to 57.1 µM), usual class: inhibitors; 230,000 compounds, 0.66% hits; note: nearly all actives have a fitted effect of over 60% in size
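Read-out is AlphaScreen signal from streptavidin donor and nickel chelate acceptor beads (10 ug/mL final each) bridging L3MBTL1 (50 nM) and biotinylated K9-monomethylated H3(1-15) peptide (75 nM), after 30 min compound exposure at room temperature.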
Sfp inh = inhibitors of Bacillus subtilis Sfp phosphopantetheinyl transferase; 310,000 compounds, 3.5% hits; Biochemical Sfp PPTase activity, qHTS; Potency, µM, actives largely listed as inhibitors; AID 1490;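 note: the enzyme is Sfp with the accession as filed and its product quenches rhodamine fluorescence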
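Fluorescence-quenching assay: 15 nM Sfp-PPTase preincubated 15 min at room temperature with compound, then 5 uM rhodamine-CoA and 12.5 uM BHQ-2-labelled YbbR peptide added. Fluorescence (ex 525/em 598 nm) read at start and after 30 min; difference gives rate.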
Sfp inh conf = confirmation of Bacillus subtilis Sfp PPTase inhibitors. shares compounds with Sfp inh. Sfp PPTase enzymatic assay, qHTS titration. Potency, µM (series often up to 114 µM), actives largely listed as inhibitors. 380 compounds, 79% hits
Target sequence (Q9F4F7 whole entry, looked up): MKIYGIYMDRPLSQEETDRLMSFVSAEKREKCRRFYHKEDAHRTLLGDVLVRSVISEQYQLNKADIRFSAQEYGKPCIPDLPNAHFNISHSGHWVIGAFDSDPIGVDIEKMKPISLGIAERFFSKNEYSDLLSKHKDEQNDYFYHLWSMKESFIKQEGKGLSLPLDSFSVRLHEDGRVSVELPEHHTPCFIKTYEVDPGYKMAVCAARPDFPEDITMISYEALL
Sfp PPTase gel = Blocks Sfp PPTase activity, gel read-out | shares compounds with Sfp inh | purified Sfp, gel-based phosphopantetheinylation read-out | Potency, µM, usual class: inhibitors | AID 2707 | 210 compounds, 20% hits;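 active = potency below 100 µM; inconclusive = dose-dependent response but potency above 100 µM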;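 note: potency is an IC50 for inhibitors of Sfp transfer activity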
A number is an active result; . = inactive; ? = inconclusive; / = no result shown; ! = not confirmed by another sample; [ ] = another dose, or the depositor's remark. Unless noted, calls come from the whole dose curve; as a rule, active = well fitted curve in the direction sought with a large enough effect; inconclusive = small, poorly fitted or top-dose-only effect, or another doubt; inactive = no such curve, though single readings can be large; an effect the other way counts as inactive or inconclusive.

SMILES	HP1b binding inh	BAZ2B inh	JMJD2A Tudor	G9a block	L3MBTL1 block	Sfp inh	Sfp inh conf	others
COc1ccc(N(CC(=O)N2CCN(Cc3ccccc3)CC2)S(C)(=O)=O)c(OC)c1	.	.	.	/	.	.	/
COC(=O)c1ccc(NC(=O)CCS(=O)(=O)c2ccc(C)cc2)cc1	.	.	.	.	/	.	/
O=C(CSc1ncnc2sc3c(c12)CCCCC3)NCc1ccco1	.	?	.	?	/	14µM	53µM
Cn1c(C(=O)N2CCCC(C(=O)N3CCN(c4ccccc4)CC3)C2)cc2sccc21 (stereo not given)	.	.	.	.	/	/	/
CN(C(=O)Cn1cnc2onc(-c3ccc(F)cc3)c2c1=O)c1ccccc1Cl	.	.	.	.	/	/	/
On1c2c(c3c4nonc4ccc31)CCCC2	/	?	/	?	?	44.7µM	66.3µM
O=C(CC(Nc1ccc(F)cc1)C(=O)O)c1ccccc1 (stereo not given)	.	.	.	10µM	.[11.4 µM]	2.2µM	15µM	Sfp PPTase gel=.
COc1ccccc1CC(Cc1nc2ccccc2[nH]1)c1nc2ccccc2[nH]1 (stereo not given)	.	.	.	.	.	5µM	17µM
Nc1c(C(=O)NC2CC2)sc2nc3c(c(-c4ccco4)c12)CC/C3=C/c1ccco1	14µM	.	7.1µM	3.2µM	0.89µM	5µM	8.3µM
COc1cccc(CN2CCCCC2C(=O)O)c1 (stereo not given)	.	.	.	.	.	.	/
COc1ccc(/C=N/NC(=O)CN2CCN(Cc3ccccc3)CC2)cc1Br	.	.	.	.	.	.	/
O=C(CC(SCc1ccco1)c1ccc(O)cc1)c1cccs1 (stereo not given)	?	?	?	.	.	56.2µM	7.44µM	Sfp PPTase gel=.
Cc1ccc(C(=O)CSc2nnc3c4ccccc4nc(Cc4ccccc4)n23)cc1	.	.	.	.	.	8.9µM	?	Sfp PPTase gel=.
CN(CC(=O)Nc1cccc(Cl)c1)S(=O)(=O)c1ccc2[nH]c3c(c2c1)CCCC3	.	.	.	?	/	/	/
Cc1ccc(-c2nc(N)sc2CC(=O)OCC(=O)N2C(C)CCCC2C)cc1 (stereo not given)	.	?	.	?	.	17.8µM	37.3µM	Sfp PPTase gel=.
NNc1nncc2ccccc12	/	/	/	7.9µM!	/	5µM!	?	Sfp PPTase gel=74µM
CCOC(=O)c1c(C)[nH]c(C(=O)CSc2ccccc2)c1C	.	.	.	.	.	.	/
CCOC(CNC(=O)C(=O)Nc1cc2c3c(c1)CCC(=O)N3CCC2)OCC	.	.	.	/	/	.	/
O=C(CSc1ccc(-c2cccc([N+](=O)[O-])c2)nn1)NCc1ccccc1	.	.	.	.	.	.	/
Nc1c(C(=O)Nc2ccccc2F)sc2nc(-c3ccco3)ccc12	.	.	.	?	.	3.98µM	1.67µM
C=C1C(=O)[C@]23[C@H](O)[C@H]1CC[C@H]2[C@@]12COC3(O)[C@H](O)[C@@H]1C(C)(C)CC[C@@H]2O	/	/	/	7.1µM	/	13µM	26µM	Sfp PPTase gel=?
CN1c2ccccc2-c2nc3ccccc3n2C1c1ccccn1 (stereo not given)	.	?	.	50µM	.	?	/
CC1=C(C(N)=O)N2C(=O)[C@@H](NC(=O)Cc3ccccc3)C2SC1 (stereo not given in full)	/	/	/	/	/	25µM	4.5µM	Sfp PPTase gel=0.92µM
CCc1ccc(-n2nc3ccc(NC(=O)COc4ccc(OC)cc4)cc3n2)cc1	.	.	.	.	/	/	/
COCCN1CC(C(=O)N2CCC(Oc3ccccc3OC)CC2)CCC1=O (stereo not given)	.	.	.	.	/	.	/
SMILES	HP1b binding inh	BAZ2B inh	JMJD2A Tudor	G9a block	L3MBTL1 block	Sfp inh	Sfp inh conf	others
CC(C)C(NC(=O)c1cccs1)C(=O)NC1CCCCC1 (stereo not given)	.	.	.	/	/	.	/
Oc1ccc(NCc2cccc(OCc3ccc(F)cc3)c2)cc1	?	.	40µM	/	?	16µM	53µM	Sfp PPTase gel=?
COC(=O)c1ccc(CSc2ccc3nnc(-c4ccc(OC)cc4)n3n2)o1	/	.	/	.	/	.	/
CCN(CC)c1ccc(NC(=O)c2ccccc2)cc1S(=O)(=O)Nc1ccccc1OC	?	.	79µM	1µM	.	3.2µM	6.6µM
CCC1CCc2c(sc(NC(=O)c3cnccn3)c2C(N)=O)C1 (stereo not given)	?	.	?	3.55µM	.	10µM	8.35µM
CN(C)c1ccc(N=Nc2ccccc2C(=O)OCC(=O)NCC2CCCCC2)cc1	?	8.91µM	7.94µM	7.94µM	11.2µM	?	/
COc1ccc2oc(C(=O)OCC(=O)N3CCCC3=O)c(C)c2c1	.	.	.	.[2.33 µM]	.	/	/
Nn1c(=O)c2ccccc2n2c(SCc3ccc(C(F)(F)F)cc3)nnc12	.	.	.	3.98µM	/	44.7µM	?	Sfp PPTase gel=.
COc1ccc(/C(N)=N/OC(=O)Cc2cccs2)cc1	.	.	.	.	.	.	/
CC(C)(C)NC(=O)C(c1cccnc1)N(C(=O)c1ccc(Cl)nc1)C1CCCC1 (stereo not given)	.	56µM	.	2.8µM	?	3.5µM	.	Sfp PPTase gel=.
O=C(Nc1cccc(S(=O)(=O)NC2=NCCCCC2)c1)c1cc(-c2ccccc2)nc2ccccc12	.	.	.	.	.	.	/
COC(=O)c1c(NC(=O)COC(=O)c2ccc(Cl)cc2[N+](=O)[O-])sc2c1CCCCC2	.	.	.	.	.	10µM	?
CCN(CC)C1=CC(=O)OC12CCCCC2	.	.	32µM	3.5µM	.	35µM	?
OC(CN1CCNCC1)Cn1c2ccc(Br)cc2c2cc(Br)ccc21 (stereo not given)	/	/	/	/	/	35.5µM	.	Sfp PPTase gel=.
O=C1CC(NS(=O)(=O)c2ccc([N+](=O)[O-])cc2)CN1c1cccc(F)c1 (stereo not given)	.	.	.	.	.	/	/
Clc1cccc(N2CCN(CCNc3nc4ccccc4n4cnnc34)CC2)c1	.	.	?	.	.	.	/
O=C(CC(Nc1ccc(Cl)cc1)C(=O)O)c1ccccc1 (stereo not given)	.	.	.	2.2µM	.	7.1µM	?	Sfp PPTase gel=?
Cc1ccc(-c2nc3cnccn3c2Nc2ccccc2)o1	?	.	?	7.94µM	.	4.47µM	3.32µM
O=C(CCn1c(=O)oc2ccccc21)NCc1ccc2c(c1)OCO2	.	.	.	.	.	.	/
CCOc1ccccc1NC(=O)c1c(NC(=O)CCC(=O)O)sc2c1CCCCC2	.	?	44.7µM	25.1µM	.	12.6µM	23.5µM	Sfp PPTase gel=.
O=C(NCCCn1ccnc1)c1nn2c(C(F)(F)F)cc(-c3ccc(Br)cc3)nc2c1Cl	?	50.1µM	44.7µM	50.1µM	?	1.12µM	?
COc1ccc(CNc2cc(C)ccc2C)c(OC)c1OC	.	.	.	?	.	.	/
